# Measurements published in the supplement of paper PMC11732987, “Enantioselective OTUD7B fragment discovery through chemoproteomics screening and high-throughput optimisation” (Communications Chemistry, 2025).
# Values without a mark were called inactive.
# How the values were obtained:
# Assay in all cases: log2 ratio of Biotin-Ahx-Ub-VS probe labelling (fragment/DMSO); higher = less target engagement (more negative = stronger competition), active = hit call of the paper (q ≤ 0.05, log2 ratio ≤ -1)
# Settings in all cases: compound concentration: 200 uM; treatment time: 3 h
# USP9X = USP9X (UniProt Q93008)
# In short: (§1)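 HEK293T lysate (495 µg per sample, in Tris/CHAPS/IGEPAL buffer with protease inhibitors) was exposed in triplicate for 3 h to fragment at 200 µM or to vehicle, then to Biotin-Ahx-Ub-VS at 0.5 µM final for 1 h. Labelled DUBs were enriched on NeutrAvidin, digested with LysC and trypsin, and analysed by diaPASEF LC-MS/MS. Spectronaut label-free quantities were normalised to the global median, and values are average log2 ratios of fragment over vehicle from an unpaired t-test. Only proteins with ≥2 unique peptides were used.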
# UniProt O00487 = molecular target: UniProt O00487
# In short: as §1
# UniProt O00507 = molecular target: UniProt O00507
# In short: as §1
# UniProt P51784 = molecular target: UniProt P51784
# In short: as §1
# UniProt Q5T2D3 = molecular target: T1, UniProt Q5T2D3
# T1 sequence (whole entry): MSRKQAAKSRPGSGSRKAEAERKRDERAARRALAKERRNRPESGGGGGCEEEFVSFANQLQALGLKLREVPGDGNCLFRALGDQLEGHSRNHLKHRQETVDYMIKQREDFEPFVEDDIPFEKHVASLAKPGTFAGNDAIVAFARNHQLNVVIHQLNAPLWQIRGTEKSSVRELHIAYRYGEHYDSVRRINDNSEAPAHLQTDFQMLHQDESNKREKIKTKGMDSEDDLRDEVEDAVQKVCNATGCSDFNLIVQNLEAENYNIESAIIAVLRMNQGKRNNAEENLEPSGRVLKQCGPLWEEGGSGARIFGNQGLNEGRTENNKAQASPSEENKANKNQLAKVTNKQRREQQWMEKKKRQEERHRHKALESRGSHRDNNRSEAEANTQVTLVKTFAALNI
# In short: as §1
# UniProt Q8TE49 = molecular target: T2, UniProt Q8TE49
# T2 sequence (whole entry): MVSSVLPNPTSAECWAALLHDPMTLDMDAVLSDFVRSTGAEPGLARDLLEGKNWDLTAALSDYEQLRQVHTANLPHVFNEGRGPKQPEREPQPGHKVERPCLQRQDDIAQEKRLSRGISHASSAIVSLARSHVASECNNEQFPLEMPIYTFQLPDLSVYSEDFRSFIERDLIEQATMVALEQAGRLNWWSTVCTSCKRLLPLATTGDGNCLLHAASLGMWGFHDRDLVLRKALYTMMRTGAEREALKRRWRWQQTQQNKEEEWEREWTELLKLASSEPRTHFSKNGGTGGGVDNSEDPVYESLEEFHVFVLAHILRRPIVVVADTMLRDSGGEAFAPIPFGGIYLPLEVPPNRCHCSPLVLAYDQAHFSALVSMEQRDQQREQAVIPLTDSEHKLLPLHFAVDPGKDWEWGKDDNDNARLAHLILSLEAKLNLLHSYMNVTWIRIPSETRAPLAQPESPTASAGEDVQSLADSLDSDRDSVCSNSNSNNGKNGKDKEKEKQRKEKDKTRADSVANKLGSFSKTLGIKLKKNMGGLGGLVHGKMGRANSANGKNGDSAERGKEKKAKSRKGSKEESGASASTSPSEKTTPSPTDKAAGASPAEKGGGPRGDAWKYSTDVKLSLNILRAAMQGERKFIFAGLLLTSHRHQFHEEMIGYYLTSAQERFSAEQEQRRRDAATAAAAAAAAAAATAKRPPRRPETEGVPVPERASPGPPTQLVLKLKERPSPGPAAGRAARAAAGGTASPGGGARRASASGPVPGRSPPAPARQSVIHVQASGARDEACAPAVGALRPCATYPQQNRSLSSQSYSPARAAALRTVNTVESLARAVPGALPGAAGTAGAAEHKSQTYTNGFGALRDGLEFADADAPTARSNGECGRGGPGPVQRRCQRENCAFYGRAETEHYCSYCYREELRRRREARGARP
# In short: as §1
# UniProt Q9P2H5 = molecular target: T3, UniProt Q9P2H5
# T3 sequence (whole entry): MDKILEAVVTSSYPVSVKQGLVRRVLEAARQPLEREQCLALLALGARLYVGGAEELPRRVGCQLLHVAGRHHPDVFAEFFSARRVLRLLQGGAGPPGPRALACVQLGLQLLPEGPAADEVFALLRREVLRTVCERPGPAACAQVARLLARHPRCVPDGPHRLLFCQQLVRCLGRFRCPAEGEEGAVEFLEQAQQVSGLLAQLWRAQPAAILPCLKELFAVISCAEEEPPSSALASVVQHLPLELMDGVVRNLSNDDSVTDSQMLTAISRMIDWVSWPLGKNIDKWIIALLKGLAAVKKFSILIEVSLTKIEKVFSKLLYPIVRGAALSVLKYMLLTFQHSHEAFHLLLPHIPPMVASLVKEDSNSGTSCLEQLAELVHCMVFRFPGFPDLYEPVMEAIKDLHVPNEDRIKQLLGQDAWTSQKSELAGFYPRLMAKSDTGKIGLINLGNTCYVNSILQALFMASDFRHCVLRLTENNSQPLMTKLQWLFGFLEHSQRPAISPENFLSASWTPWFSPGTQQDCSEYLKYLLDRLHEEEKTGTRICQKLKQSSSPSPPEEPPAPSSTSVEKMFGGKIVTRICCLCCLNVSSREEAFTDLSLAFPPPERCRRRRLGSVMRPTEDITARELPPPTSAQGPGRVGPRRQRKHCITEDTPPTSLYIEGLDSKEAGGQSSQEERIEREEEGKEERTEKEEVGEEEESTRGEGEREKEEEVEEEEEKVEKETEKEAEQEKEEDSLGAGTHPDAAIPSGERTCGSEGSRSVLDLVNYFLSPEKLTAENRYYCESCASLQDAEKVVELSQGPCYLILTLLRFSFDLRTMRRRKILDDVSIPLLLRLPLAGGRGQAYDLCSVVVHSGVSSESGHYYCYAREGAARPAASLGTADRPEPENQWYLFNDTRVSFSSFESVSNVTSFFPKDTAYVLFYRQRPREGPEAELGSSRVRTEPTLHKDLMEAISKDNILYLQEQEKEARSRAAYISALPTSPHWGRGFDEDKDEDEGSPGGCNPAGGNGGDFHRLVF
# In short: as §1
# UniProt Q9UGI0 = molecular target: T4, UniProt Q9UGI0
# T4 sequence (whole entry): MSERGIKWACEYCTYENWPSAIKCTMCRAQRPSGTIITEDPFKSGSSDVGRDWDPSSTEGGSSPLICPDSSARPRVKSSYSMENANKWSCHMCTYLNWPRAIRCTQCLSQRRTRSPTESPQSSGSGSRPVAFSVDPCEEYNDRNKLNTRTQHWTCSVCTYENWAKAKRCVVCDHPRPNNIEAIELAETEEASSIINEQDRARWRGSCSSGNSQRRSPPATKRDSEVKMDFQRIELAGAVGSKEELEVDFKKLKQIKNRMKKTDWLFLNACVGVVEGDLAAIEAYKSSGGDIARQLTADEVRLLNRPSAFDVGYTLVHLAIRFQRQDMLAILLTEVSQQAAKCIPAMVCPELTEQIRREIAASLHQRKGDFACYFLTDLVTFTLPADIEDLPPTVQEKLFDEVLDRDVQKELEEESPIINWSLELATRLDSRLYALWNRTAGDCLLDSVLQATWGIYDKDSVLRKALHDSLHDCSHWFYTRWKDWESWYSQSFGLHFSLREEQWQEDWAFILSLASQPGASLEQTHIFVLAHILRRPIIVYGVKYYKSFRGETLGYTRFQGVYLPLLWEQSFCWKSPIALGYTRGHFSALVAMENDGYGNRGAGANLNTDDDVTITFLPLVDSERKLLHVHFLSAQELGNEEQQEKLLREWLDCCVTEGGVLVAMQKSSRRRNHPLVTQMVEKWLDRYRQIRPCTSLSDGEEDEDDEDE
# In short: as §1
# YOD1 = molecular target: T5, YOD1 (UniProt Q5VVQ6)
# T5 sequence (whole entry): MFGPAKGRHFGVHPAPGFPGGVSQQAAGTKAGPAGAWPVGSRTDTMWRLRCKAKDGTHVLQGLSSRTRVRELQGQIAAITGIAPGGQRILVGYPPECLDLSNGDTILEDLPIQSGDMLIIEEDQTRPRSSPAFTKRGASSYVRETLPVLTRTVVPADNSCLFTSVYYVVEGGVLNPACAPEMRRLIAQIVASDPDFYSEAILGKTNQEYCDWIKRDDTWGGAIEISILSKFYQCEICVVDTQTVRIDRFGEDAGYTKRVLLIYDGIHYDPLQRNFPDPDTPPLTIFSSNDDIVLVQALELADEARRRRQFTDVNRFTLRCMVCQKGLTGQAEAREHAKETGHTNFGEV
# In short: as §1
# USP9X, sequence (Q93008 whole entry, the tested form may be a part): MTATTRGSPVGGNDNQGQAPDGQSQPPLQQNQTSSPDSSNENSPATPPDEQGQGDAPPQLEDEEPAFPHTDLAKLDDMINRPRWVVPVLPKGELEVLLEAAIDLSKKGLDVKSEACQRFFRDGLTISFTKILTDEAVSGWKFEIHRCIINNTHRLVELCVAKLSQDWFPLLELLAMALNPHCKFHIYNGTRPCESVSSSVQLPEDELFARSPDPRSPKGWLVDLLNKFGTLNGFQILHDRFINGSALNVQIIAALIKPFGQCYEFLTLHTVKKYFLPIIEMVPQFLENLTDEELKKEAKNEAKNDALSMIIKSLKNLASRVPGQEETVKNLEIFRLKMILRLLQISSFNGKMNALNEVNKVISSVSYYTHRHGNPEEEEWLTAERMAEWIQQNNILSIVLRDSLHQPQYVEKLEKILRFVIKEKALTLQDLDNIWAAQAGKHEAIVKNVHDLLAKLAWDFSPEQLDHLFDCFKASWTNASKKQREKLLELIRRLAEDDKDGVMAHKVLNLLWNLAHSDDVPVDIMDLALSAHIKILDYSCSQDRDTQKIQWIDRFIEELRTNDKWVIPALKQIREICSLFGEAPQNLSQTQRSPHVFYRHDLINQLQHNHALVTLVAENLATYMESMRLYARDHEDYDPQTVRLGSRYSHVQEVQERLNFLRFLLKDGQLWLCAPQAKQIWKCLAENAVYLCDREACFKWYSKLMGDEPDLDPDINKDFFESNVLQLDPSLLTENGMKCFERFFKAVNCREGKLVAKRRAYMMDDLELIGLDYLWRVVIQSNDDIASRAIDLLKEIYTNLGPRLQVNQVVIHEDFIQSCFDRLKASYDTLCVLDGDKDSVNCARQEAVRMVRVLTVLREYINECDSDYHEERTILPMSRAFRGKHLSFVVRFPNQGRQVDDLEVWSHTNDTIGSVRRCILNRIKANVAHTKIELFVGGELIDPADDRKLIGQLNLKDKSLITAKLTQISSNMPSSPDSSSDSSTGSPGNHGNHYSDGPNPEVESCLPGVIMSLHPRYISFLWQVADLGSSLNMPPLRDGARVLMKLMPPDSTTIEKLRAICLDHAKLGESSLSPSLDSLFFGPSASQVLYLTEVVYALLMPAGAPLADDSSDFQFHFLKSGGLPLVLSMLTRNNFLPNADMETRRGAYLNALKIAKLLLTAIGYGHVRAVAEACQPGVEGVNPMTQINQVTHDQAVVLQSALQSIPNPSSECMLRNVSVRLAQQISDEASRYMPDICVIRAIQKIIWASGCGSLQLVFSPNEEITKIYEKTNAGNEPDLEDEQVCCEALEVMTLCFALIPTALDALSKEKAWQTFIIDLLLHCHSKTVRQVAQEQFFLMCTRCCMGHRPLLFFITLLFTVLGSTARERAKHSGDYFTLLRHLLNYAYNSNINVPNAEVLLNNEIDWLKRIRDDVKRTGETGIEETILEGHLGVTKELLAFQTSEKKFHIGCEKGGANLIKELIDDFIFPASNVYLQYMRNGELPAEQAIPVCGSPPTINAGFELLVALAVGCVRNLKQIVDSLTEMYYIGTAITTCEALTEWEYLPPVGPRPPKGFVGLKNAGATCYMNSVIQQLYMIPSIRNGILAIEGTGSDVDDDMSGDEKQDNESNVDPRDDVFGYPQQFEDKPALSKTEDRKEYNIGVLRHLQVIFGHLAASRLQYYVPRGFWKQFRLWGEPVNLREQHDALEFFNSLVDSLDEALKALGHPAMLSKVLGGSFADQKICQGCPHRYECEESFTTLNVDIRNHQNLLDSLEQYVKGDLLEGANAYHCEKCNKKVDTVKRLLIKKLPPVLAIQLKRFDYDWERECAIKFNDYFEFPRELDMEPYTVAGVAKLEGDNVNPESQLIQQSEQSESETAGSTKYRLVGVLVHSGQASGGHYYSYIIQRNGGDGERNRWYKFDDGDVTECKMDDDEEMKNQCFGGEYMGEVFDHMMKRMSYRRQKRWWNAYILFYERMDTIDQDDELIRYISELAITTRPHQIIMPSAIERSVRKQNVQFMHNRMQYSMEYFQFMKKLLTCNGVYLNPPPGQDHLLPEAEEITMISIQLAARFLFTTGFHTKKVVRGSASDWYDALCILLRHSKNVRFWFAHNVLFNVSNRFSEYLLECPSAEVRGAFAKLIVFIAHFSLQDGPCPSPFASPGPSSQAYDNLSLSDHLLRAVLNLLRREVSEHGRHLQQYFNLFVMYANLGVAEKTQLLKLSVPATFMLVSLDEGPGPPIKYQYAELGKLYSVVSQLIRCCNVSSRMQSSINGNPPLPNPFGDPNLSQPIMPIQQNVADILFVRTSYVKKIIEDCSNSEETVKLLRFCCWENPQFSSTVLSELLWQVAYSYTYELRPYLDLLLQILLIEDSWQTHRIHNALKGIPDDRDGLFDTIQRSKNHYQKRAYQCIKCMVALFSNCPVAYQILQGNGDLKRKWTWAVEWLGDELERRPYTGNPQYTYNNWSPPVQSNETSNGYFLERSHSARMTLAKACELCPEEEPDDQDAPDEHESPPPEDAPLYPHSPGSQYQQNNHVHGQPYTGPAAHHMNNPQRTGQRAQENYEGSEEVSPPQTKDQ
# UniProt O00507, sequence (O00507 whole entry): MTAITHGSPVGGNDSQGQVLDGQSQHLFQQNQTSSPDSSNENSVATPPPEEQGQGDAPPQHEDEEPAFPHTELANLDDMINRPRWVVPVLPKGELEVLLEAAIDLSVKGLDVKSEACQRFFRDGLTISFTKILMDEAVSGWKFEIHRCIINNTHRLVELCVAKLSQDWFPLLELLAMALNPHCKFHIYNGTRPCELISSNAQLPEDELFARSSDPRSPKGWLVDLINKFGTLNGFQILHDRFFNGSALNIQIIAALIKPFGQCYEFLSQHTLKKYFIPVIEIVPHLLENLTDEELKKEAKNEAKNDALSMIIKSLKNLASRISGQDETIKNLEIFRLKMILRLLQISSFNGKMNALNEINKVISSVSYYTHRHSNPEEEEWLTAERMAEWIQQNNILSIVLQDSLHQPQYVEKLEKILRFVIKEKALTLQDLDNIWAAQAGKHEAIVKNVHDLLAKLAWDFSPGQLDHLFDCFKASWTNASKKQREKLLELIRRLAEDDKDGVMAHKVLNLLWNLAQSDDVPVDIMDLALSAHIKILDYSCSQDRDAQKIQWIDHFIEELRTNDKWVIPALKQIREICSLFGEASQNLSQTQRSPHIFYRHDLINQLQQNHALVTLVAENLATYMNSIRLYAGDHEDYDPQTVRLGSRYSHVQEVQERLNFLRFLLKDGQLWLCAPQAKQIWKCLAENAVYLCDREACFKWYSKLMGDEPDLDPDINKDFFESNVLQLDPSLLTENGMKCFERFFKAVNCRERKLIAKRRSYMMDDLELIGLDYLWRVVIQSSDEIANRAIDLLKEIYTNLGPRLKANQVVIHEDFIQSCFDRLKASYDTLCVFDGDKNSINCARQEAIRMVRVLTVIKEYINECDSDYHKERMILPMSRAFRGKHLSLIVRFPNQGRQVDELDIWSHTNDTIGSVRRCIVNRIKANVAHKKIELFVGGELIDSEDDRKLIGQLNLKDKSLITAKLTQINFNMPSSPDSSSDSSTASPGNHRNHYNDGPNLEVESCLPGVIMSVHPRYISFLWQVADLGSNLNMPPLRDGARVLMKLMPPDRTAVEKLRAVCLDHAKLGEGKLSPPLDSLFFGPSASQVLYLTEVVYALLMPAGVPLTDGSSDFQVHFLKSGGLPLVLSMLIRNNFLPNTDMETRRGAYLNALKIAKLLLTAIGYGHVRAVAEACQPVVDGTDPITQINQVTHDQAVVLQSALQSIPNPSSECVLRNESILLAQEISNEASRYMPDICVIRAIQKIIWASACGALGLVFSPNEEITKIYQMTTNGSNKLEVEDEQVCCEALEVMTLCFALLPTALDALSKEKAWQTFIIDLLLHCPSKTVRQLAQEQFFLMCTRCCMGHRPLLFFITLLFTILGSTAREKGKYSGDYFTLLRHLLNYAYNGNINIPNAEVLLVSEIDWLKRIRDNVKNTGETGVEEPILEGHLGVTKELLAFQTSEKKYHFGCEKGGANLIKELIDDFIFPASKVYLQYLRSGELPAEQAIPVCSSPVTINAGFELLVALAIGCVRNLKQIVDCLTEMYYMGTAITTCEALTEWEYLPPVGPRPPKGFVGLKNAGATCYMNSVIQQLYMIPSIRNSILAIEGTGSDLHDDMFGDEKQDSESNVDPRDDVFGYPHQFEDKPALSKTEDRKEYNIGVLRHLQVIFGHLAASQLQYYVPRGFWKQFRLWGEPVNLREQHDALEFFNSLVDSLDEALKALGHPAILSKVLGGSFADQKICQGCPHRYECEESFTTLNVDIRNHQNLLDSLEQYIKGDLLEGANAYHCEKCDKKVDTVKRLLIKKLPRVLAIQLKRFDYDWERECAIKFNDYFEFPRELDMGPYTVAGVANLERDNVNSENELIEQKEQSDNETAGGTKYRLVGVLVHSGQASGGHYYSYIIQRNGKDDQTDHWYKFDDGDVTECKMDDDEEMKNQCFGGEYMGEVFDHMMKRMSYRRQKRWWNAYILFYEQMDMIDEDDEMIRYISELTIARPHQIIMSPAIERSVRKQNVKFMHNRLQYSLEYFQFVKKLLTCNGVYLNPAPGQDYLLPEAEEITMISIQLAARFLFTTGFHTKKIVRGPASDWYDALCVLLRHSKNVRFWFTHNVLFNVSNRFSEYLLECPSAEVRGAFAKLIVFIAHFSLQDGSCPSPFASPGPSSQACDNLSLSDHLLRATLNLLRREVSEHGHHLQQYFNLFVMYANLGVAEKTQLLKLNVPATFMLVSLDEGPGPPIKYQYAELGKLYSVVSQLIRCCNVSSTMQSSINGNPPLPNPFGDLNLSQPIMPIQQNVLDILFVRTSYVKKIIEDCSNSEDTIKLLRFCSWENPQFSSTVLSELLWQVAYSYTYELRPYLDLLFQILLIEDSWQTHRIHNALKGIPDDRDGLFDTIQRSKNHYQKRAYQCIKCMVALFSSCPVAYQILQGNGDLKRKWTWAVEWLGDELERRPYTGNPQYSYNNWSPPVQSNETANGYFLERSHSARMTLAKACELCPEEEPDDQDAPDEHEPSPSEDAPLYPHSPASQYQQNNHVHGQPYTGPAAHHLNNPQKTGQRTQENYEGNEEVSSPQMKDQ
smiles,measurement,setting,value
O=C(CCl)Nc1ccc(Cl)c(F)c1,log2 ratio of Biotin-Ahx-Ub-VS probe labelling,USP9X,-0.282
same,log2 ratio of Biotin-Ahx-Ub-VS probe labelling,UniProt O00487,-0.0232
same,log2 ratio of Biotin-Ahx-Ub-VS probe labelling,UniProt O00507,-0.588
same,log2 ratio of Biotin-Ahx-Ub-VS probe labelling,UniProt P51784,-0.219
same,log2 ratio of Biotin-Ahx-Ub-VS probe labelling,UniProt Q5T2D3,-0.339
same,log2 ratio of Biotin-Ahx-Ub-VS probe labelling,UniProt Q8TE49,-0.571
same,log2 ratio of Biotin-Ahx-Ub-VS probe labelling,UniProt Q9P2H5,-0.0638
same,log2 ratio of Biotin-Ahx-Ub-VS probe labelling,UniProt Q9UGI0,-1.27 (active)
same,log2 ratio of Biotin-Ahx-Ub-VS probe labelling,YOD1,-0.313
